# Test results taken from PubChem BioAssay (NCI).
# Compounds without any hit were thinned out: in the full panel of roughly 83,000, 20% have a hit.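 Cells were grown in 96-well plates and exposed to the test compound at a single concentration for 48 hours; results are reported as percent growth, with values below 10 considered active.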 Values without a mark were called inactive. Active and inactive are the calls of the source.
# Tested on: HL-60(TB) leukemia
# Assay: NCI-60 one-dose screen, 48 h (100 = growth as untreated, 0 = no growth, -100 = all killed)
# Details: 10 µM unless noted
row,Structure (SMILES),growth
1,COc1cc(-c2nc(SCC(=O)Nc3ccc(C(C)=O)cc3)[nH]c(=O)c2C#N)cc(OC)c1OC,-54.3% (active)
2,O=C(CN1CCN(c2cc3c(cc2F)c(=O)c(C(=O)N/N=C/c2ccccc2)cn3C2CC2)CC1)N/N=C\c1ccccc1,51.1%
3,O=C(NCc1ccc2c(c1)OCO2)NCC1CCCC(CNC(=O)NCc2ccc3c(c2)OCO3)C1 (stereo not given),108%
4,Cc1ccc2c(c1)C(=O)C(c1c(-c3[nH]c(=O)c4ccc(C)cc4c3O)c(O)c3ccccc3c1O)=NC2=O,8.93% (active)
5,Cc1cc(N=O)cc(C(C)(C)C)c1O,99.6%
6,Cc1cccc[n+]1CCC[n+]1ccccc1C,86.4%
7,CN(C)c1ccc2cc(-c3nc4ccccc4s3)c(N)nc2c1,0.561% (active)
8,COc1ccc(C(=O)c2cc(OC)c(OC)c(OC)c2)cc1O,-29.1% (active)
9,N/C(=N\N=C\c1ccc2c(c1)OCO2)N/N=C\c1ccc2c(c1)OCO2,80%
10,O=C(/C=C/c1ccccn1)c1ccccc1,1.48% (active)
11,CCN(CC)C(=O)CCCCCn1c2ccccc2c2c3c(c4c5ccccc5[nH]c4c21)C(=O)N(O)C3=O,21.8%
12,O=C(NCCNC(=O)c1ccc(F)cc1)Nc1ccc(-n2cc(-c3ccncc3)c(-c3ccc(Cl)c(O)c3)n2)cc1,-14.1% (active)
13,O=C(O)c1cn(C2CC2)c2cc(N3CCN(S(=O)(=O)c4ccc(Cl)c(Cl)c4)CC3)c(F)cc2c1=O,-38.3% (active)
14,COc1cc(-c2nc(SCCC(C)C)nc(Nc3ccccc3)c2C#N)cc(OC)c1OC,83.9%
15,C/C(=N\NC(=S)Nc1ccccc1)c1ccccn1,3.23% (active)
16,O=C(Cn1cc(CSc2nc3ccccc3o2)nn1)Nc1ccc([N+](=O)[O-])cc1,98.2%
17,Cc1nc(Nc2cccnc2)sc1C(=O)/C=C/c1ccc(Cl)cc1,-4.8% (active)
18,CC(C)c1ccc(-n2c(=S)[nH]c3sc4c(c3c2=O)CCC(=O)C4)cc1,75.4%
19,COc1cc(/C=C/C(=O)c2ccc(F)cc2)ccc1OCCCCCOc1cc2c(cc1OC)C(=O)N1CCCC1C=N2 (stereo not given),-37.2% (active)
20,N=c1c2c(-c3ccccc3)c(-c3ccccc3)oc2ncn1NC(=O)c1cccnc1,99.7%

row,Structure (SMILES),growth
1,O=C1Nc2ccc(F)cc2/C1=C\c1nc(-c2ccccc2F)n2ccccc12,120%
2,N#Cc1ccc(N2Cc3cc(Cl)ccc3OC3=C2C(=O)N(Cc2ccc(F)cc2)C3=O)cc1,-57.9% (active)
3,COc1ccc(-c2csc(C3=C(O)CN(CCCN4CCCC4=O)C3=N)n2)cc1OC,114%
4,COc1ccc(/C=C(\C#N)n2nnc3ccccc32)cc1,-13% (active)
5,COc1cc(C2C(C#N)=C(N)Oc3cc4c(cc32)OCO4)cc2c1OCO2 (stereo not given),-43% (active)
6,Cc1ccc(-c2c3c(N)c4c(nc3nc3c2c(C)nn3-c2ccccc2)CCCC4)cc1,98.5%
7,COc1cc(C(=O)/C=C/c2c(C(F)(F)F)nc3sccn23)cc(OC)c1OC,-20% (active)
8,COc1cccc(-c2nc3sccn3c2-c2ccnc(NCCNS(=O)(=O)c3ccccc3)c2)c1,-18.1% (active)
9,COc1cc(-c2nn(-c3cccc(NC(=O)CCN4CCN(C)CC4)c3)cc2-c2ccncc2)ccc1Cl,-24.5% (active)
10,Fc1cccc(CNc2c3ccccc3nc3ccccc23)c1,47%
11,C/C=C/C(N)=O,107%
12,Oc1cccc2ccc(N/N=C/c3cc(CN4CCOCC4)c(O)c4ncccc34)nc12,0.899% (active)
13,Cc1c(-c2cnc3ccc(Cl)cc3c2C(=O)O)nnn1-c1ccc(Cl)cc1,96.2%
14,CCN(CC)CCC(CNc1c(C)cnc2cc(Cl)ccc12)c1ccc(Cl)c(Cl)c1 (stereo not given),51.5%
15,N#Cc1c(-c2ccco2)nc2c(c(-c3ccccc3)nn2-c2ccccc2)c1-c1ccc(O)cc1,22.9%
16,COC(=O)C(=Cc1ccccc1[N+](=O)[O-])C(=O)OC,-48% (active)
17,Cn1cc(-c2ccc3ncc(-c4ccc(CC(=O)Nc5cc(C(C)(C)C)nn5C)cc4)cc3c2)cn1,-36.7% [30 µM] (active)
18,O=C(/C=C1\C(=O)N(Cc2ccccc2)c2ccccc21)c1ccc(OCCN2CCCCC2)cc1,7.79% (active)
19,O=C(c1ccccc1)N1N=C(c2ccc(-n3ccc(C(F)(F)F)n3)c(F)c2)CC1c1ccc[nH]1 (stereo not given),101%
20,O=C(N/N=C/[C@@H](O)[C@H](O)[C@H](O)CO)c1ccc(NC(=O)c2cccnc2)cc1,99.4%
